# Screening data from PubChem.
# Hits are enriched below; roughly 14% of the tested compounds scored in any of these assays.
# CHX counter: affects cycloheximide protein synthesis inhibition readout, counter-screen | cell reporter, cycloheximide protein synthesis inhibition counterscreen | max response, % | 12% of 300,000 active | AID 2314; in the data active means max response mostly above about 13%, no sharp cut-off; inactive means mostly below about 14%; further: read at 38.3 µM for the half of the compounds with a filed dose; 0% is about no effect
# NS1 function inh: blocks influenza NS1 protein function | AID 2326 | 0.4% of 270,000 active | Potency, µM (top dose mostly 46.1 µM), for inactives: at the top dose activity, positive = more growth; calls by dose curve; further: potency means the concentration at half of the fitted maximal effect; actives are rising curves; nearly all actives have a fitted effect of over 50% in size
#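 In this qHTS, NS1 from influenza A is expressed in budding yeast, where it slows growth. Cells are switched from glucose to 2% galactose medium (pH 6.0, -URA), treated with compound, and growth recovery is read at OD600.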
# Shiga inhibitor: blocks Shiga toxin action in Vero cells | Vero cells, Shiga toxin protein synthesis inhibition reporter | inhibition, % at 38.7 µM | 9.2% of 290,000 active | AID 2315; in the data active means inhibition mostly above about 28%, no sharp cut-off; inactive means mostly below about 43%; further: 0% is about no effect
# Giardia FBPA inh-1: inhibitors of Giardia lamblia fructose-1,6-bisphosphate aldolase | purified Giardia FBPA | Potency, µM (titrated, usually from 59.6 µM), for the others: at the highest dose activity, negative = inhibition, usual class: inhibitors | 0.71% of 290,000 active; further: potency means the concentration at half of the fitted maximal effect; on the % scale 0 is the no-effect control and ±100 the full control effect; nearly all actives have a fitted effect of over 55% in size
# Target sequence (A8B2U2 whole entry, looked up): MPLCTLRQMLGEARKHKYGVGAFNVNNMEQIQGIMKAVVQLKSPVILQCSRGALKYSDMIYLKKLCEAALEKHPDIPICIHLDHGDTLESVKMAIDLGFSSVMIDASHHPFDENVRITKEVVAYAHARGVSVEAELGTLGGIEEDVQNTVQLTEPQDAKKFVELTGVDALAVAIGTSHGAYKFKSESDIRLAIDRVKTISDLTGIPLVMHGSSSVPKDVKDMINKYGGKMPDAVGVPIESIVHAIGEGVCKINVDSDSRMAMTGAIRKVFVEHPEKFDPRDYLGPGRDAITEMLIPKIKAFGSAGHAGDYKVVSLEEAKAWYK
#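 40 nM FBPA preincubated 10 min at RT with compound (up to 57.5 uM final), then substrate plus GAPDH/TPI/NAD/arsenate coupling and diaphorase/resazurin added. Fluorescence read after 20 min at RT, 525/598 nm.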
# LmPK inhibitor: inhibitors of Leishmania mexicana pyruvate kinase | Q27686 | purified LmPK, Kinase-Glo ATP luminescence, 1 h | Potency, µM (titrated, usually from 57.5 µM), without a hit: at the highest dose activity change, negative = inhibition, usual class: inhibitors | 0.37% of 290,000 active; further: potency means the concentration at half of the fitted maximal effect; on the % scale 0 is the no-effect control and ±100 the full control effect
# Target sequence (Q27686 whole entry, looked up): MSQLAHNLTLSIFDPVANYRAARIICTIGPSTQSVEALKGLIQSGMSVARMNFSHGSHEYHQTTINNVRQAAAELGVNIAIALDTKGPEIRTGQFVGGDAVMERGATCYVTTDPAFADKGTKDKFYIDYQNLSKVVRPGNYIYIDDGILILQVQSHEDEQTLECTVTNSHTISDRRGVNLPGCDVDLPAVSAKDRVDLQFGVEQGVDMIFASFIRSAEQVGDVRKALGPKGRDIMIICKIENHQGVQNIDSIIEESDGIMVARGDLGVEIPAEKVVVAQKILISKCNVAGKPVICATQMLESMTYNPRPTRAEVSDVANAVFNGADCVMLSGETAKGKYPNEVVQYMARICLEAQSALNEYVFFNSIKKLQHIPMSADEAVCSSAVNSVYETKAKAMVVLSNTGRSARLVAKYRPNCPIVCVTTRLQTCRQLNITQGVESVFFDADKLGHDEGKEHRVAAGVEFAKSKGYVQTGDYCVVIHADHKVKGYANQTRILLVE
#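 In 50 mM imidazole pH 7.2 with 7 mM MgCl2, LmPK (0.1 nM) turned over PEP (0.5 mM) and ADP (0.1 mM) for 1 h at room temperature. Luciferase read-out of ATP.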
# Giardia growth: inhibitors of Giardia lamblia growth; shares compounds with Giardia FBPA inh-1; Giardia lamblia trophozoite growth inhibition; Potency, µM (top dose mostly 57.5 µM), inactives show at the highest dose activity change, negative = inhibition, actives largely listed as inhibitors; 5% of 1,500 active;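 further: potency means the concentration at half of the fitted maximal effect; trophozoites exposed to compound for 48 h at 37 °C; on the % scale 0 is the no-effect control and ±100 the full control effect; nearly all actives have a fitted effect of over 70% in size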
# Mammalian tox: counter-screen for Giardia aldolase inhibitors: mammalian cell toxicity; shares compounds with Giardia FBPA inh-1; mammalian cell viability counter-screen, qHTS; Potency, µM (top dose mostly 57.5 µM), inactives show top-dose viability change, negative = toxicity, hits mostly inhibitors; 4% of 1,500 active;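 further: Chinese hamster ovary cells used as mammalian cytotoxicity surrogate; viability measured as cellular ATP by luminescence; potency means the concentration at half of the fitted maximal effect; compound exposure lasted 48 h before reading; on the % scale 0 is the no-effect control and ±100 the full control effect; nearly all actives have a fitted effect of over 60% in size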
# Giardia FBPA inh-2: confirmation of Giardia fructose-bisphosphate aldolase inhibitors; shares compounds with Giardia FBPA inh-1; purified Giardia aldolase enzyme activity, qHTS; Potency, µM (top dose mostly 57.5 µM), inactives show top-dose activity change, negative = inhibition, usual class: inhibitors; 5% of 1,500 active; AID 2787; further: potency means the concentration at half of the fitted maximal effect; on the % scale 0 is the no-effect control and ±100 the full control effect; nearly all actives have a fitted effect of over 45% in size
# Rabbit FBPA inh: rabbit FBP aldolase inhibition by Giardia aldolase hits | Rabbit muscle FBPA enzyme inhibition, selectivity counter-screen | 4% of 1,500 active | Potency, µM (highest dose often 57.5 µM), without a hit: at the top dose activity, negative = inhibition, most hits filed as inhibitors | shares compounds with Giardia FBPA inh-1; further: potency means the concentration at half of the fitted maximal effect; on the % scale 0 is the no-effect control and ±100 the full control effect; nearly all actives have a fitted effect of over 60% in size
# GAPDH counter: counter-screen for Giardia aldolase inhibitors: GAPDH coupling enzyme. 6% of 1,500 active. Potency, µM (top dose mostly 57.5 µM), without a hit: top-dose activity change, negative = inhibition, most hits filed as inhibitors. GAPDH coupling enzyme counterscreen, biochemical, qHTS. AID 2795. shares compounds with Giardia FBPA inh-1; further: potency means the concentration at half of the fitted maximal effect; on the % scale 0 is the no-effect control and ±100 the full control effect; nearly all actives have a fitted effect of over 55% in size
# An asterisk follows results filed as active; ? = inconclusive; / = no result shown; [ ] = dose if it differs, or a comment. Unless noted, the call rests on the fitted dose curve; in most records, active means well fitted curve in the direction sought with a large enough effect; inconclusive means small, poorly fitted or top-dose-only effect, or another doubt; inactive means no such curve, though single readings can be large; an effect the other way counts as inactive or inconclusive.
SMILES,CHX counter,NS1 function inh,Shiga inhibitor,Giardia FBPA inh-1,LmPK inhibitor,Giardia growth,Mammalian tox,Giardia FBPA inh-2,Rabbit FBPA inh,GAPDH counter
CCc1nnc(N/N=C/c2ccc(O)c(OC)c2)n1N,-2.1,-18.2%,/,20µM*,11.5%,2.5%[10.4 µM],0.6%,?,?,-20.0%
O=C(Nc1ccccc1)N1CCCC2(CCNCC2)C1,/,/,/,-3.4%,/,/,/,/,/,/
CCOC(=O)Cc1c[nH]c(=S)[nH]c1=O,-5.3,8.8%,-13.6,17.7µM*,-1.2%,9.3%[10.4 µM],14.3%,5.2%,8.5%,7.4%
C[C@H](NC(=O)c1cc2c(cn1)[nH]c1ccccc12)C(=O)O,-3.3,1.6%,-14.9,-18.6%,-12.3%,-0.8%[38.3 µM],-9.3%,-12.0%,-4.7%,-7.1%
Cc1ccccc1C(=O)NC(=S)Nc1ncccn1,18.4*,5.8%,46.8,4.47µM*,5.0%,-15.1%[38.3 µM],-24.4%,-18.9%,-13.8%,-10.9%
CC(C)OC(=O)CC1C(=O)NCCN1C(=S)NC(=O)c1ccc(F)cc1 (centres undefined),-1.4,0.6%,-5.3,15.8µM*,-0.6%,-18.7%,-5.1%,6.8%,5.4%,8.4%
CC1Oc2ccccc2N(CC(=O)N2CCCc3ccccc32)C1=O (centres undefined),8.4,-10.6%,-4.2,-0.6%,1.1%,/,/,/,/,/
CCOc1cc(/C=N/Nc2nnc(C)n2N)ccc1OC(C)=O,16.9,-37.7%,0.8,15.8µM*,-3.7%,2.5%[38.3 µM],-17.1%,5.8µM*,5.8µM*,6.51µM*
COCCNC(=O)C(OC(=O)C1=Cc2ccccc2OC1)C(C)C (centres undefined),1.8,1.1%,-7.9,0.6%,6.8%,/,/,/,/,/
O=c1[nH]cc(I)cc1I,-2.2,2.3%,-4.2,9.98µM*,0.2%,-27.7%,13.0%,-8.4%,3.1%,-2.7%
CC[C@H](C)[C@H](NC(=O)[C@H](Cc1ccc(O)cc1)NC(=O)[C@H](Cc1cnc[nH]1)NC(=O)[C@H](CCCNC(=N)N)NC(=O)[C@H](CC(C)C)NC(=O)[C@H](C)NC(=O)[C@H](CO)NC(=O)[C@H](Cc1ccc(O)cc1)NC(=O)[C@H](Cc1ccc(O)cc1)NC(=O)[C@H](CCCNC(=N)N)NC(=O)[C@H](C)NC(=O)[C@H](CCSC)NC(=O)[C@H](CC(=O)O)NC(=O)[C@H](CCC(=O)O)NC(=O)[C@H](C)NC(=O)[C@@H]1CCCN1C(=O)[C@H](C)NC(=O)[C@H](CC(=O)O)NC(=O)[C@H](CCC(=O)O)NC(=O)CNC(=O)[C@@H]1CCCN1C(=O)[C@H](CC(N)=O)NC(=O)[C@H](CC(=O)O)NC(=O)[C@@H]1CCCN1C(=O)[C@H](CCCCN)NC(=O)[C@H](CO)NC(=O)[C@@H]1CCCN1C(=O)[C@@H](N)Cc1ccc(O)cc1)C(=O)N[C@@H](CC(N)=O)C(=O)N[C@@H](CC(C)C)C(=O)N[C@H](C(=O)N[C@H](C(=O)N[C@@H](CCCNC(=N)N)C(=O)N[C@@H](CCC(N)=O)C(=O)N[C@@H](CCCNC(=N)N)C(=O)N[C@@H](Cc1ccc(O)cc1)C(N)=O)[C@@H](C)O)[C@@H](C)CC,-2.3,/,-5.6,0.2%,/,/,/,/,/,/
O=C(NCCc1ccccc1)C(=O)N/N=C/c1ccc2c(c1)OCO2,4.6,18.8%,20.3,0.0%,0.3%,/,/,/,/,/
O=C(Nc1ccccc1C(=O)Nc1ccc(Br)cn1)c1cccc([N+](=O)[O-])c1,-1.8,12.1%,10.9,1.0%,2.7%,/,/,/,/,/
COc1ccc(/C=C/C(=O)c2ccc3c(c2)OCCO3)cc1[N+](=O)[O-],-0.7,-1.7%,8.1,1.8%,-4.0%,/,/,/,/,/
CC(C)CC(=O)N1CCN(Cc2ccc(Cl)cc2)CC1,1.3,-10.1%,1.9,28.2µM*,-1.3%,-29.6%,-2.6%,-0.5%,3.6%,8.0%
Cc1cnn(C(=S)NCc2ccco2)c1,-1.1,-1.4%,17.9,15.8µM*,0.2%,-3.4%[10.4 µM],3.4%,-6.1%,3.6%,11.5%
CC(C)CN(CCNC(=O)CN1C(=O)COc2ccc(S(=O)(=O)N3CCC(C)CC3)cc21)CC(C)C,0.4,-6.4%,-0.8,/,-1.8%,/,/,/,/,/
C(=N\Nc1ccc2nncn2n1)/c1ccccn1,6.5,0.6%,13.2,14.1µM*,-9.7%,-5.6%,?,5.2%,-4.1%,7.1%
N#Cc1c(-c2ccc(F)cc2)cc(-c2ccccc2)nc1SCC(=O)NCC(=O)O,-1.6,5.8%,43.8,7.06µM*,0.7%,21.2%[38.3 µM],14.6%,-1.9%,5.6%,14.7%
O=C(N/N=C/c1ccc(O)c(O)c1O)/C(=C/c1ccc([N+](=O)[O-])cc1)NC(=O)c1ccccc1,-5.8,-2.7%,-6.8,6.29µM*,-3.3%,?,-11.9%,?,?,?
Cc1ccc(CNC(=O)CN2C(=O)c3ccccc3S2(=O)=O)cc1,-2.0,-2.0%,-10.5,14.2%,-2.9%,/,/,/,/,/
COc1ccc(CNC(=O)CN(C)Cc2ccc(C(C)(C)C)cc2)cc1,-3.8,-5.4%,-6.1,22.4µM*,-12.1%,-10.2%[10.4 µM],-5.8%,-5.3%,-5.3%,-0.3%
O=C(NNC(=O)c1ccc(NC(=O)c2ccccc2)cc1)c1ccc(F)cc1,-0.8,9.9%,9.5,-6.6%,9.7%,/,/,/,/,/
Cc1ccc(NC(=S)N2CCC(c3ccc(C)cc3)C2)cc1 (centres undefined),45.6*,/,97.9*,15.8µM*,8.9%,-2.7%[10.4 µM],-15.0%,11.0%,6.5%,17.7%
COC(=O)[C@@H]1[C@@H]2C[C@H]3c4[nH]c5ccccc5c4CCN3C[C@@H]2CC[C@@H]1OS(=O)(=O)O,/,-5.6%,/,/,/,/,/,/,/,/
SMILES,CHX counter,NS1 function inh,Shiga inhibitor,Giardia FBPA inh-1,LmPK inhibitor,Giardia growth,Mammalian tox,Giardia FBPA inh-2,Rabbit FBPA inh,GAPDH counter
O=C(O)CCCCCn1c(SCC(=O)c2ccc(O)c(O)c2)nc2ccsc2c1=O,-3.5,9.0%,-15.5,3.97µM*,0.6%,4.0%[10.4 µM],2.7%,-9.3%,-11.1%,20.3%
CCN1CCN(CCOCCOc2ccccc2-c2ccccc2)CC1,-3.5,3.3%,-10.2,17.7µM*,-0.6%,10.7%[10.4 µM],-9.2%,6.5%,-1.8%,1.7%
O=C(CSc1nc2ncccc2[nH]1)Nc1c(F)cc(F)cc1Br,-2.6,7.9%,9.2,25.1µM*,8.3%,-18.4%,7.4%,4.3%,4.8%,21.6%
CCOC(=O)c1ccc(NC(=O)c2cccc(S(=O)(=O)N3CCN(C(C)=O)CC3)c2)cc1,-3.0,-0.7%,2.5,4.6%,-1.7%,/,/,/,/,/
Cc1nn(-c2ccccc2C(=O)O)c(=O)c2ccccc12,-2.0,7.4%,-4.8,7.1%,-7.7%,/,/,/,/,/
COc1ccc(S(=O)(=O)N2CCC(C(=O)Nc3ccc(F)cc3)CC2)c2cccnc12,2.1,/,-9.6,-17.1%,1.3%[11.5 µM],/,/,/,/,/
O=C(CN(C(=O)c1csnn1)c1cccc2c1CCCC2)NC1CCCC1,-1.6,-3.5%,-7.7,0.4%,-7.3%,/,/,/,/,/
COc1cc(OC)cc(C(=O)N2CC(=O)Nc3ccccc32)c1,-0.9,12.6%,-14.8,2.2%,-3.6%,/,/,/,/,/
CC(=O)N1CCc2c(sc3c2c(=O)n(-c2ccccc2)c(=O)n3CC(=O)NCC2CCCO2)C1 (centres undefined),-3.3,5.2%,-12.8,10µM*,7.0%,-4.3%[38.3 µM],-12.8%,-26.7%,-15.2%,-9.2%
CSc1ccc(-c2sc(Nc3cccc4ccccc34)n[n+]2-c2ccccc2)cc1,21.6*,5.0%,17.0*,25.1µM*,-1.5%,13.6%,-20.8%,-19.6%,-20.0%,-24.1%
CCCN1C(=O)c2cc(C(=O)Nc3ccccc3C)ccc2C1Nc1ccccc1C (centres undefined),-3.5,5.6%,5.4,0.6%,4.4%,/,/,/,/,/
